# Only a selection was taken, and hits are over-represented in it overall.
# FBPA Giardia inh: inhibitors of Giardia lamblia fructose-1,6-bisphosphate aldolase; A8B2U2; purified Giardia FBPA; Potency, µM (titrated, usually from 59.6 µM), for inactives: at the highest dose activity, negative = inhibition, actives largely listed as inhibitors; 0.71% of 290,000 active; AID 2451; further: potency means the concentration at half of the fitted maximal effect; on the % scale 0 is the no-effect control and ±100 the full control effect; nearly all actives have a fitted effect of over 55% in size
#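 Giardia FBPA (40 nM reagent) was preincubated 10 min at RT with compound (up to 57.5 uM final), then substrate plus GAPDH/TPI/NAD/arsenate coupling system with diaphorase/resazurin was added; resorufin fluorescence (525/598 nm) was read after 20 min.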
# Shiga inhibitor: inhibitors of Shiga toxin in Vero cells; Vero cells, Shiga toxin protein synthesis inhibition reporter; 9.2% of 290,000 active; inhibition, % at 38.7 µM; in the data active means inhibition mostly above about 28%, no sharp cut-off; inactive means mostly below about 43%; further: 0% is about no effect
# Sm TGR inh: blocks Schistosoma mansoni thioredoxin glutathione reductase; 3% of 360,000 active; Q962Y6; Potency, µM (highest dose often 114 µM), without a hit: at the top dose activity change, negative = inhibition, actives largely listed as inhibitors; AID 485364; purified TGR, DTNB reduction, TNB absorbance 405 nm; further: potency means the concentration at half of the fitted maximal effect; on the % scale 0 is the no-effect control and ±100 the full control effect; nearly all actives have a fitted effect of over 60% in size
#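 Kinetic colorimetric format: TGR-catalysed, NADPH-driven DTNB reduction monitored via TNB absorbance. Enzyme dispensed at 20 nM; compound exposure 15 min at room temperature before reaction start.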
# CHX counter: counter-screen hit for Shiga toxin inhibitors, cycloheximide; AID 2314; 12% of 300,000 active; cell reporter, cycloheximide protein synthesis inhibition counterscreen; max response, %; in the data active means max response mostly above about 13%, no sharp cut-off; inactive means mostly below about 14%; further: read at 38.3 µM for the half of the compounds with a filed dose; 0% is about no effect
# Tb PYK inh: blocks Trypanosoma brucei pyruvate kinase; Q57TT1; TbPYK enzyme, Kinase-Glo Plus ATP luminescence, 45 min; Potency, µM (top dose mostly 76.8 µM), inactives show top-dose activity, negative = inhibition, actives largely listed as inhibitors; 0.12% of 410,000 active; further: potency means the concentration at half of the fitted maximal effect; on the % scale 0 is the no-effect control and ±100 the full control effect; nearly all actives have a fitted effect of over 50% in size
#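 Readout: single end-point luminescence (Kinase-Glo Plus, 10 min). Reaction conditions were TbPYK/substrate plus 130 uM ADP, 45 min at RT, pH 7.2 TEA buffer. No-enzyme wells served as controls, and data were normalized before concentration-response fitting.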
# LmPK inh: LmPK (Leishmania mexicana) enzyme inhibition; Q27686; purified LmPK, Kinase-Glo ATP luminescence, 1 h; Potency, µM (series often up to 57.5 µM), without a hit: at the top dose activity change, negative = inhibition, usual class: inhibitors; 0.37% of 290,000 active; AID 1721; further: potency means the concentration at half of the fitted maximal effect; on the % scale 0 is the no-effect control and ±100 the full control effect
# Target sequence (Q27686 whole entry, looked up): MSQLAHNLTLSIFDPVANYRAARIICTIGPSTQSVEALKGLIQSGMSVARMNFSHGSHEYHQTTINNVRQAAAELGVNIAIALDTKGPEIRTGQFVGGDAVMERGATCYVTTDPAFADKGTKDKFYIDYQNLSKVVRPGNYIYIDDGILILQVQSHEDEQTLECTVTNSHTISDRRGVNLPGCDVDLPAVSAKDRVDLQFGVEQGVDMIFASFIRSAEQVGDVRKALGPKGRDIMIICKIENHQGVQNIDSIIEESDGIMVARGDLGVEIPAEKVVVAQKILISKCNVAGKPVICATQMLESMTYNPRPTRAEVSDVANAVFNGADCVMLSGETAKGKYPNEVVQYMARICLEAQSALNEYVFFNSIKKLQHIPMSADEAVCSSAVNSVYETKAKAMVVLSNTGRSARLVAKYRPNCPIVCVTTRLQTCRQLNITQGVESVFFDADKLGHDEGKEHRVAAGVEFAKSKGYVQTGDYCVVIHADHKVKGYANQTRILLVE
#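 Pyruvate kinase activity monitored as ATP production (luciferase luminescence). Conditions: 0.1 nM enzyme, 0.5 mM PEP, 0.1 mM ADP, 1 h, RT; normalized against uninhibited and no-enzyme wells.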
# * marks the source's active call; other numbers are inactive results; i = inactive; ? = inconclusive; / = no result given; + = active, no number; [ ] = remark or other dose. Unless noted, the call rests on the fitted dose curve; in most records, active means well fitted curve in the direction sought with a large enough effect; inconclusive means small, poorly fitted or top-dose-only effect, or another doubt; inactive means no such curve, though single readings can be large; an effect the other way counts as inactive or inconclusive.
SMILES,FBPA Giardia inh,Shiga inhibitor,Sm TGR inh,CHX counter,Tb PYK inh,LmPK inh
Cc1ccc(/C=C/C(=O)c2ccc([N+](=O)[O-])o2)cc1,/,/,14µM*,/,-7%,/
COc1c(/C=N/NC(=O)c2ccccc2O)c(CCN(C)C(C)=O)cc2c1OCO2,-17%,57*,9%,16*,-1%,2%
O=c1c2ccc(F)cc2sn1-c1ccccc1,/,/,/,/,10µM*,/
CC(C(=O)Nc1ccc(Cl)cc1Cl)N1C(=O)NC2(CCCCCCC2)C1=O (stereo not drawn),/,/,1%,/,1%,/
CCCn1c(-c2ccc(F)cc2)nc2c(NCCN(CC)CC)nc(C)nc21,3%,/,/,/,/,/
O=C(c1ccc2nc(Cc3ccccc3F)oc2c1)N1CCCC1,/,87*,0%,41*,-1%,-10%
Cc1ccc(NC(=S)Nc2cc(C)on2)cc1,1%,67*,-8%,48*,-8%,-4%
O=C(c1cc2ccccc2[nH]1)N(Cc1cccnc1)CC1CCCN(C2CCCCC2)C1 (stereo not drawn),/,10,-12%,15*,5%,0%
Cc1ccc(-c2cc(C(=O)Nc3c(C(=O)c4ccc(C)c(F)c4)oc4ccccc34)no2)cc1,/,/,-5%,/,0%,/
Cc1cccc(C(=O)NCC(=O)Nc2ccncc2)c1,/,/,-1%,/,0%,/
Nc1cc(=O)[nH]c(SCC(=O)N2N=C(c3ccc(Cl)cc3)CC2c2ccco2)n1 (stereo not drawn),1%,23,/,11,-7%,1%
Cc1cccc(C)c1OCC(=O)NCC1(N2CCOCC2)CCCCC1,/,/,-4%,/,2%,/
CCN(CC)S(=O)(=O)c1cccc(C(=O)N2CCCc3ccccc32)c1,12%,38*,0%,21*,-3%,-6%
O=C(N/N=C/c1cccc([N+](=O)[O-])c1)c1cnccn1,-21%,+,-6%,16,18%,-1%
COc1ccc(C(=O)Nc2ccc(CN3CCOCC3)cc2)cc1Br,2%,7,?,10,-3%,2%
COc1cc(CC(C)N)c(OC)cc1Br (stereo not drawn),/,/,/,/,-5%,/
C/C(=N/NC(=O)c1cccs1)c1ccc(NC(=O)COc2ccc(Cl)cc2Cl)cc1,3%,94*,0%,33*,2%,1%
Cc1ccc(/C=[N+](/C)[O-])cc1,0%,-8,5%,6,0%,-10%
Cc1c(Br)c([N+](=O)[O-])nn1C(C)C(=O)N1CCc2ccccc2C1 (stereo not drawn),/,30*,-21%,27*,1%,-9%
Cc1[nH]n(-c2ccccc2)c(=O)c1C(C[N+](=O)[O-])c1ccc(Cl)cc1 (stereo not drawn),?,-5,1.6µM*,0,-5%,1%
O=C(NCc1ccc2c(c1)CCO2)Nc1ccccc1,0%,54*,-11%,61*,-18%,0%
Cc1ccc(-n2ncc(C(=O)N3CCc4ccccc4C3)c2NC(=O)c2ccco2)cc1C,?,5,32µM*,6,-6%,3%
CCOc1ccc2c(c1)nc(C)n2C,4%,18,-4%,7,2%,-4%
Cc1ccc(-n2c(-c3ccncc3)n[nH]c2=S)c(C)c1,-28%,-26,23%,-3,7.1µM*,-11%
Cc1cc(N2CCCCC2)ccc1C=C1C(=O)N(C)C(=S)N(C)C1=O,-5%,2,7.1µM*,-2,?,-4%
SMILES,FBPA Giardia inh,Shiga inhibitor,Sm TGR inh,CHX counter,Tb PYK inh,LmPK inh
CCOc1ccccc1CNC(=O)c1cc(-c2ccc(OC)cc2)nc2ccc(C(C)C)cc12,/,/,2%,/,1%,/
O=C(O)c1ccc(Br)cn1,?,22,0%,-4,-1%,4%
Cc1ccccc1CNC(=O)CCC(=O)N1CCSc2ccccc21,/,/,-1%,/,-4%,/
C=CCn1c(SCC(=O)NCc2ccco2)nnc1-c1ccc2ccccc2n1,-15%,3,16µM*,-1,-10%,-6%
Cc1ccc2[nH]c(-c3ccccc3)cc(=O)c2c1,1%,49,1%,30*,-6%,-7%
Oc1ccc2c(ccc3[nH]cnc32)c1,-13%,51*,-4%,28*,0%,1%
O=C(OCc1nnc(-c2ccccc2)o1)C1CC(=O)N(c2ccccc2)C1 (stereo not drawn),-1%,-3,-27%,2,0%,1%
CCOc1ccccc1NC(=O)C1CCN(S(=O)(=O)c2ccc3c(c2)CCCN3C(C)=O)CC1,/,/,5%,/,3%,/
Cc1ccn2cc(-c3ccc(NS(=O)(=O)c4ccccc4)cc3)nc2c1,-17%,13*,5%,16,15%,0%
Cc1ccccc1-c1nnn(CC(=O)N2CCN(C(=O)c3ccco3)CC2)n1,/,/,-6%,/,2%,/
CC(=O)ON(C(C)=O)S(=O)(=O)c1ccc(Cl)cc1,-29%,/,/,/,/,/
COc1ccccc1CCNC(=O)C(=O)NCC(c1cccnc1)N1CCN(c2ccccc2)CC1 (stereo not drawn),/,/,-6%,/,0%,/
CCC(C)C(C(=O)OCC[N+](C)(CC)CC)c1ccccc1 (stereo not drawn),/,/,/,/,1%,/
COc1ccc(OCCOCCOc2ccc(C)cc2[N+](=O)[O-])cc1,-7%,23,-1%,-2,-3%,0%
Cc1nc2cc(CO)ccc2n1C,-11%,-7,-3%,-3,3%,-4%
FC(F)(F)c1ccc(Cl)c(-n2c(-c3cc(-c4ccco4)[nH]n3)n[nH]c2=S)c1,-5%,4,-34%,1,?,-4%
COc1cccc(C(=O)O/N=C(\C)c2cnccn2)c1,1%,10,3%,19*,-6%,?
Nc1ccc(Oc2ccc3c(c2)C(=O)N(CC2CCCO2)C3=O)cc1 (stereo not drawn),6%,50*,5%,42*,-1%,10%
C/C(=N\NC(=O)COc1ccccc1F)c1cc2ccccc2o1,5%,126*,0%,48*,-2%,-6%
COc1ccc(CC(N)c2csc(Nc3ccc(C(=O)c4ccccc4)cc3)n2)cc1 (stereo not drawn),/,/,/,/,4%,/
O=CN1CCN(C(=O)c2ccc(-c3nc4ccccc4s3)s2)CC1,0%,123*,1%,43*,-3%,-1%
Cc1ccc(N2C(=O)C(CC(=O)Nc3ccc(F)cc3)N(CCC3=CCCCC3)C2=O)cc1 (stereo not drawn),/,/,-2%,/,-2%,/
O=C(c1cc2nc(-c3ccco3)cc(C(F)(F)F)n2n1)N1CCc2ccccc2C1,0%,-11,50µM*,-2,2%,8%
COC(=O)c1sc(-c2ccc(Cl)cc2)cc1NC(=O)c1ccccc1C(=O)O,20%,72*,-6%,31*,-2%,-2%

# High-throughput results (PubChem BioAssay)
